Reference: the supplement of paper PMC10849652
About 7,900 targets were measured; listed, in parts, are those with a hit and a random draw of the rest. About 0.6% of all pairs of compound and target were hits.

How the values were obtained:
Assay in all cases: log2 fold change, soluble protein after heating vs DMSO (PISA); higher = thermal stabilisation; K562 cells, 10 uM, 30 min; active = over 0.2 and 3.5 SD of the protein, either way, in both replicates (recomputed)
[1] = compound: COC1=CC=C(C=C1)CN2C=CC3=C2C=C(C=C3)C(=O)NO
In short: (§1)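 Quantification of soluble protein used TMTpro 16plex LC-MS/MS, with channel sums equalised. Samples were the supernatant after 21,000xg for 90 min of pooled aliquots from K562 cells (2×10^6 cells/mL) treated with 10 μM compound for 30 min, heated for 3 min over 48°C-58°C, and extracted in PBS with 0.5% NP-40 at 4°C. Values, from duplicates, describe thermal stability against control samples on a log2 fold-change scale.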

filanesib = compound: CON(C)C(=O)N1N=C(c2cc(F)ccc2F)S[C@@]1(CCCN)c1ccccc1 [filanesib]
In short: as §1

zotarolimus = compound: CO[C@H]1C[C@@H]2CC[C@@H](C)[C@@](O)(O2)C(=O)C(=O)N2CCCC[C@H]2C(=O)O[C@H]([C@H](C)C[C@@H]2CC[C@H](n3cnnn3)[C@H](OC)C2)CC(=O)[C@H](C)/C=C(\C)[C@@H](O)[C@@H](OC)C(=O)[C@H](C)C[C@H](C)/C=C/C=C/C=C/1C [zotarolimus]
In short: as §1

idasanutlin = compound: COc1cc(C(=O)O)ccc1NC(=O)[C@@H]1N[C@@H](CC(C)(C)C)[C@](C#N)(c2ccc(Cl)cc2F)[C@H]1c1cccc(Cl)c1F [idasanutlin]
In short: as §1

alisertib = compound: COc1cc(Nc2ncc3c(n2)-c2ccc(Cl)cc2C(c2c(F)cccc2OC)=NC3)ccc1C(=O)O [alisertib]
In short: as §1

[2] = compound: COc1cc2nc(-c3cc(F)ccc3O)nc(N[C@@H]3CNC[C@H]3C(C)(C)O)c2cc1OC
In short: as §1

gefitinib = compound: COc1cc2ncnc(Nc3ccc(F)c(Cl)c3)c2cc1OCCCN1CCOCC1 [gefitinib]
In short: as §1

[3] = compound: COc1cccc2cc(-c3nc([C@H]4CC[C@H](C(=O)O)CC4)n4ncnc(N)c34)[nH]c12
In short: as §1

lapatinib = compound: CS(=O)(=O)CCNCc1ccc(-c2ccc3ncnc(Nc4ccc(OCc5cccc(F)c5)c(Cl)c4)c3c2)o1 [lapatinib]
In short: as §1

pictilisib = compound: CS(=O)(=O)N1CCN(Cc2cc3nc(-c4cccc5[nH]ncc45)nc(N4CCOCC4)c3s2)CC1 [pictilisib]
In short: as §1

[4] = compound: CS(=O)(=O)c1ccc(-c2cnc(N)c(C(=O)Nc3ccccc3)n2)cc1
In short: as §1

crizotinib = compound: C[C@@H](Oc1cc(-c2cnn(C3CCNCC3)c2)cnc1N)c1c(Cl)ccc(F)c1Cl [crizotinib]
In short: as §1

[5] = compound: C[C@@H]1COCCN1C2=NC(=NC(=C2)C3(CC3)S(=O)(=O)C)C4=C5C=CNC5=CC=C4
In short: as §1

[6] = compound: C[C@H](C1=CC=C(C=C1)C(=O)NC2=C3C=CNC3=NC=C2)N
In short: as §1

duvelisib = compound: C[C@H](Nc1ncnc2nc[nH]c12)c1cc2cccc(Cl)c2c(=O)n1-c1ccccc1 [duvelisib]
In short: as §1

gandotinib = compound: Cc1cc(Nc2cc(CN3CCOCC3)c3nc(C)c(Cc4ccc(Cl)cc4F)n3n2)n[nH]1 [gandotinib]
In short: as §1

tozasertib = compound: Cc1cc(Nc2cc(N3CCN(C)CC3)nc(Sc3ccc(NC(=O)C4CC4)cc3)n2)n[nH]1 [tozasertib]
In short: as §1

[7] = compound: Cc1cc(SCc2sc(-c3ccc(C(F)(F)F)cc3)nc2C)ccc1OCC(=O)O
In short: as §1

doramapimod = compound: Cc1ccc(-n2nc(C(C)(C)C)cc2NC(=O)Nc2ccc(OCCN3CCOCC3)c3ccccc23)cc1 [doramapimod]
In short: as §1

ispinesib = compound: Cc1ccc(C(=O)N(CCCN)[C@@H](c2nc3cc(Cl)ccc3c(=O)n2Cc2ccccc2)C(C)C)cc1 [ispinesib]
In short: as §1

Measured: log2 fold change

WASHC2C, A0A096LPC5
Chain of WASHC2C, A0A096LPC5 (A0A096LPC5 whole entry, looked up): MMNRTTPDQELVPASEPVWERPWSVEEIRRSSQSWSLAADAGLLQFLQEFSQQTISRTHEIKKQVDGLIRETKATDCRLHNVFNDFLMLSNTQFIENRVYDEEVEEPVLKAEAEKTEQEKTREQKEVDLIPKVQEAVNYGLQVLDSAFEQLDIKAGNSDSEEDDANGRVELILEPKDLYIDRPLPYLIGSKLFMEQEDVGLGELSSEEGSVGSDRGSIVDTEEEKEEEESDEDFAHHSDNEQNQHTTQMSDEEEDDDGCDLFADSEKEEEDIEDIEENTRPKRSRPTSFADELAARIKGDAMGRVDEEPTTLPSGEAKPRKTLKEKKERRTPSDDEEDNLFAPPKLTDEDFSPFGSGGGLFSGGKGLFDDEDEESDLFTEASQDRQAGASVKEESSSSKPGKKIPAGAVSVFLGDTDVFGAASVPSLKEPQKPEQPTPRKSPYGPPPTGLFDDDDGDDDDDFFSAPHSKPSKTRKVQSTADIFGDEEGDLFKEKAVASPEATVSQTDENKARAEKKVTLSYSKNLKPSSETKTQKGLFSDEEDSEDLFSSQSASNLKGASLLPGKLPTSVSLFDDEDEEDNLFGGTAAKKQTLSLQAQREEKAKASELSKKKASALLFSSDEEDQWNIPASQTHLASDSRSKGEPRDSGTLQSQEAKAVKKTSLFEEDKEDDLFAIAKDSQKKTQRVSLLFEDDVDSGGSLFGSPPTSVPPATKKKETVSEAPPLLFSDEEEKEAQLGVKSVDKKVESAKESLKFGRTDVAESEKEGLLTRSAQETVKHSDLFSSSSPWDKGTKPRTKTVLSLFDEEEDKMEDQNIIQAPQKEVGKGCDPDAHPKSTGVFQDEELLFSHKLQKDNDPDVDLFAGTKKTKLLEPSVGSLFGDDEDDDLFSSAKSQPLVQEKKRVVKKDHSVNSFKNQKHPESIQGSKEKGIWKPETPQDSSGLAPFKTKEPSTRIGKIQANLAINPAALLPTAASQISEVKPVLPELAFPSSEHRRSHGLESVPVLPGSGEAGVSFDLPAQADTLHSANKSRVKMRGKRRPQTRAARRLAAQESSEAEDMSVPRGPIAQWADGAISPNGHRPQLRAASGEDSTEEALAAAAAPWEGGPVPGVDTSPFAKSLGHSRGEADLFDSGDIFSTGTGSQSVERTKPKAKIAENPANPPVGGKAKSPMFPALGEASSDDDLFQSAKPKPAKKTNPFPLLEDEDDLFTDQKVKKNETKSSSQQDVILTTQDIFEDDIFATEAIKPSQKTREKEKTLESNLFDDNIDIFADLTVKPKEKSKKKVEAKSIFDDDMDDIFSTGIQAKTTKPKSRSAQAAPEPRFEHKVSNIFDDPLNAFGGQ
inactive: [1] -0.072 | filanesib 0.057 | zotarolimus -0.062 | idasanutlin 0.146 | alisertib -0.042 | [2] 0.305 | gefitinib 0.018 | [3] 0.098 | lapatinib -0.141 | pictilisib 0.048 | [4] -0.078 | crizotinib -0.363 | [5] 0.031 | [6] 0.025 | duvelisib 0.15 | gandotinib 0.189 | tozasertib 0.007 | [7] -0.053 | doramapimod 0.02 | ispinesib -0.135

TXNL4B (UniProt Q9NX01)
Chain of UniProt Q9NX01 (Q9NX01 whole entry, looked up): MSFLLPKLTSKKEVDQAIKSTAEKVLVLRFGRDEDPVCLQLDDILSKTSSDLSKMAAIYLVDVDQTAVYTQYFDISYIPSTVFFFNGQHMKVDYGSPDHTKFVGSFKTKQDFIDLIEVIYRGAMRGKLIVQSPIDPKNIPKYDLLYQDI
inactive: [1] 0.011 | filanesib -0.034 | zotarolimus -0.008 | idasanutlin -0.147 | alisertib 0.097 | [2] 0.106 | gefitinib 0.042 | [3] -0.064 | lapatinib -0.003 | pictilisib -0.003 | [4] 0.22 | crizotinib 0.309 | [6] 0.008 | duvelisib 0.083 | gandotinib -0.024 | tozasertib 0.07 | [7] 0.054 | doramapimod 0.037 | ispinesib -0.017

TMEM179B (UniProt Q7Z7N9)
Chain of UniProt Q7Z7N9 (Q7Z7N9 whole entry, looked up): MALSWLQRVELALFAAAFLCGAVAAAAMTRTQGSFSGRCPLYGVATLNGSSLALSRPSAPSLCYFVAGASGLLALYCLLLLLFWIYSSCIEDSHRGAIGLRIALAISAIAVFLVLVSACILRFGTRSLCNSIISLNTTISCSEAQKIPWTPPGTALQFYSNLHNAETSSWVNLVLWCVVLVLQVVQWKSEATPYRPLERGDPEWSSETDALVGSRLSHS
inactive: [1] -0.019 | filanesib -0.162 | zotarolimus -0.205 | idasanutlin 0.088 | alisertib -0.007 | [2] -0.03 | gefitinib 0.039 | [3] 0.175 | lapatinib 0.032 | pictilisib 0.036 | [4] -0.005 | crizotinib -0.167 | [5] 0.101 | [6] -0.165 | gandotinib -0.138 | tozasertib 0.032 | doramapimod 0.071 | ispinesib -0.099

UCHL5 isoform 3 (UniProt Q9Y5K5)
Chain of UniProt Q9Y5K5 (Q9Y5K5 whole entry, looked up): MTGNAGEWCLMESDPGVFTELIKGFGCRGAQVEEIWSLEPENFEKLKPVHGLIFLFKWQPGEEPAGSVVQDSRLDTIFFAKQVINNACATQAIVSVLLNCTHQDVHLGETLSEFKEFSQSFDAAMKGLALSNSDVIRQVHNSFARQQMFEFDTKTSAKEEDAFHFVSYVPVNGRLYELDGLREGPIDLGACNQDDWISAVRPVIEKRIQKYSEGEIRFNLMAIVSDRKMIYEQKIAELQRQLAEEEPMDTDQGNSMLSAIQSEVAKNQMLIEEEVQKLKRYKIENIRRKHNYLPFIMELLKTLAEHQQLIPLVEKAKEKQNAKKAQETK
inactive: [1] 0.229 | filanesib -0.13 | zotarolimus 0.227 | idasanutlin 0.057 | alisertib 0.072 | [2] 0.036 | gefitinib -0.04 | [3] 0.16 | lapatinib -0.07 | [4] 0.039 | crizotinib -0.458 | [5] 0.058 | [6] -0.05 | tozasertib 0.219 | doramapimod -0.067 | ispinesib 0.02

TMEM9B (UniProt Q9NQ34)
Chain of UniProt Q9NQ34 (Q9NQ34 whole entry, looked up): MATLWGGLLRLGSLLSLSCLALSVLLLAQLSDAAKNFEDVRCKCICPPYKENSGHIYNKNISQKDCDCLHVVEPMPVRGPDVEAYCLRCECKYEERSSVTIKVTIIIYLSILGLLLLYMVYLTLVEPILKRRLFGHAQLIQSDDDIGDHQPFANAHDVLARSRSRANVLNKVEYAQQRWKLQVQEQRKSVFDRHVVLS
inactive: [1] 0.001 | filanesib -0.039 | zotarolimus 0.014 | idasanutlin 0.036 | alisertib -0.032 | [2] 0.011 | gefitinib -0.047 | [3] -0.068 | lapatinib -0.118 | pictilisib 0.07 | [4] -0.035 | crizotinib -0.011 | [5] 0.105 | [6] 0.061 | gandotinib -0.116 | tozasertib -0.03 | doramapimod 0.023 | ispinesib -0.211

UBIAD1 (UniProt Q9Y5Z9)
Chain of UniProt Q9Y5Z9 (Q9Y5Z9 whole entry, looked up): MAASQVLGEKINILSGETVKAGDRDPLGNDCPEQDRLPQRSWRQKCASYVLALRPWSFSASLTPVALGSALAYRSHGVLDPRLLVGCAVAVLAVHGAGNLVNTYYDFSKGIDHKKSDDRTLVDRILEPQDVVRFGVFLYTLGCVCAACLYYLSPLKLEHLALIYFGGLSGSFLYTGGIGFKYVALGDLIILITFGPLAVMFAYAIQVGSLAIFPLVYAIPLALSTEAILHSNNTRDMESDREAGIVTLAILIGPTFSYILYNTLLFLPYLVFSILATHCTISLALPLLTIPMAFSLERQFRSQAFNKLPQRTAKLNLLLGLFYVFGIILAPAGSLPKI
inactive: [1] -0.063 | filanesib -0.038 | zotarolimus -0.246 | idasanutlin -0.039 | alisertib -0.054 | [2] -0.008 | gefitinib 0.077 | [3] 0.013 | lapatinib 0.082 | pictilisib 0.103 | [4] 0.107 | crizotinib 0.024 | [6] 0.001 | duvelisib 0.021 | gandotinib 0.069 | tozasertib -0.019 | [7] 0.004 | doramapimod -0.1 | ispinesib -0.117

TSC2 (UniProt P49815)
Chain of UniProt P49815 (P49815 whole entry, looked up): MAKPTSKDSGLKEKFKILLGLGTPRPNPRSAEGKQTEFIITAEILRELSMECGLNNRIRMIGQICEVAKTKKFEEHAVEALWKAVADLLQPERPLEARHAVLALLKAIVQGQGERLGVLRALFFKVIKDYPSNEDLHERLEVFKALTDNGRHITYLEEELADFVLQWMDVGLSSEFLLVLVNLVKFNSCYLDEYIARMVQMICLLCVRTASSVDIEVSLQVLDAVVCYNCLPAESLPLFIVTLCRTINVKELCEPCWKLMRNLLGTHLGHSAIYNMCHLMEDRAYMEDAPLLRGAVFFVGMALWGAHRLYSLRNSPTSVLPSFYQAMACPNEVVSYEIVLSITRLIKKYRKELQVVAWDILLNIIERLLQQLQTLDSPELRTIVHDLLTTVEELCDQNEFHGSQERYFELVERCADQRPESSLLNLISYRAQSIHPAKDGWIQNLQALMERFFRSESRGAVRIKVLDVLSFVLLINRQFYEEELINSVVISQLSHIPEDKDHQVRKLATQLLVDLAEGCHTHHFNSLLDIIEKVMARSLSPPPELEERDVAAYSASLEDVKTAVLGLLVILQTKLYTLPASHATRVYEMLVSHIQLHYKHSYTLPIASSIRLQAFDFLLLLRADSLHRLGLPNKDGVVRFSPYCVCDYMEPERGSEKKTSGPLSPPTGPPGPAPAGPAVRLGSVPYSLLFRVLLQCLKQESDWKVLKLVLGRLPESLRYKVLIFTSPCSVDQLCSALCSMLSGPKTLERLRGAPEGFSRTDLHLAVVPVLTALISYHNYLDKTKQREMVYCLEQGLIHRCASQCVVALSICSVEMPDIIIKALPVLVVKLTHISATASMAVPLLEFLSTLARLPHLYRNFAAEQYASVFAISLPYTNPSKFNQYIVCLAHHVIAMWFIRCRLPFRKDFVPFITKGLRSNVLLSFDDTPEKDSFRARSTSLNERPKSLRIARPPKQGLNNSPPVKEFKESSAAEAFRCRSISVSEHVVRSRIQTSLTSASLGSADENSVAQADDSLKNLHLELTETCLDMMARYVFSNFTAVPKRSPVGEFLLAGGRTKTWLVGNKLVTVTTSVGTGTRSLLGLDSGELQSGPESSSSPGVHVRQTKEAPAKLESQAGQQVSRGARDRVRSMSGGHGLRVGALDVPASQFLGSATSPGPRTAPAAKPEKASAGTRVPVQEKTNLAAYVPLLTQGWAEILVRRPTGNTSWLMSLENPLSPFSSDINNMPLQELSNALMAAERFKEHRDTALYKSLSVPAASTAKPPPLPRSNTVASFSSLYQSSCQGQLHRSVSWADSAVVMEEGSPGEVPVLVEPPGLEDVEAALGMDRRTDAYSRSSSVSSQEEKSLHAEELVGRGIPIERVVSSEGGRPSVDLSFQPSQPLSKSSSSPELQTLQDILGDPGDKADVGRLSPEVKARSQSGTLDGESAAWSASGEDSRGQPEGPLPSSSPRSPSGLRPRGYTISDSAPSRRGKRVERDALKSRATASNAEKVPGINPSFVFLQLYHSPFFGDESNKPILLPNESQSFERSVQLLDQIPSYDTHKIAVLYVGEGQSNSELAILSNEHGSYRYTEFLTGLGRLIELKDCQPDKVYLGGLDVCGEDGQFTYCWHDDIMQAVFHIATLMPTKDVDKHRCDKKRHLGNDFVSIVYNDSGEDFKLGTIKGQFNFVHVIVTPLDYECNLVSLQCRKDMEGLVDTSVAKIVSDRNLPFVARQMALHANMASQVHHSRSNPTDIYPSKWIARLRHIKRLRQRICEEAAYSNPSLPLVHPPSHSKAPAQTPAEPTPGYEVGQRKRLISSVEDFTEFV
inactive: [1] 0.361 | filanesib 0.198 | zotarolimus -0.181 | idasanutlin 0.017 | alisertib 0.195 | [2] -0.039 | [3] 0.139 | lapatinib 0.135 | pictilisib 0.076 | [4] -0.09 | crizotinib 0.065 | [5] -0.139 | [6] 0.218 | gandotinib -0.091 | tozasertib -0.172 | doramapimod 0.09 | ispinesib 0.012

TTC33 (UniProt Q6PID6)
Chain of UniProt Q6PID6 (Q6PID6 whole entry, looked up): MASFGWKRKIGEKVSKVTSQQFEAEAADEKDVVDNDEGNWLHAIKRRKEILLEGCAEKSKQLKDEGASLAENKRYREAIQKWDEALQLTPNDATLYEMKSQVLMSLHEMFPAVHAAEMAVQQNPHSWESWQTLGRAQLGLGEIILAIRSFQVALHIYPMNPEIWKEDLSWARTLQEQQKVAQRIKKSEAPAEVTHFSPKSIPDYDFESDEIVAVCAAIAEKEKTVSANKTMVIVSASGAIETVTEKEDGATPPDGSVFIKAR
inactive: [1] 0.094 | filanesib 0.031 | zotarolimus -0.113 | idasanutlin -0.039 | alisertib 0.071 | [2] 0.082 | [3] 0.086 | lapatinib -0.15 | pictilisib -0.093 | [4] 0.056 | crizotinib -0.399 | [5] -0.113 | [6] 0.146 | duvelisib 0.002 | gandotinib -0.192 | [7] -0.06 | doramapimod -0.15 | ispinesib -0.095

USP34 (UniProt Q70CQ2)
inactive: [1] 0.021 | filanesib 0.011 | zotarolimus -0.03 | idasanutlin -0.239 | alisertib 0.021 | [2] 0 | gefitinib -0.024 | [3] -0.073 | lapatinib 0.011 | pictilisib 0.135 | [4] -0.049 | crizotinib -0.142 | [5] 0.046 | [6] 0.051 | duvelisib 0.078 | gandotinib -0.131 | tozasertib 0.061 | [7] 0.118 | doramapimod -0.006 | ispinesib -0.007
